# Assay results from article PMC7862700, “An all-to-all approach to the identification of sequence-specific readers for epigenetic DNA modifications on cytosine”.
# What was measured:
# Experiment in all cases: DAPPL (digital affinity profiling via proximity ligation, sequencing); 10 mM Tris-HCl pH 7.5, 50 mM NaCl, 1 mM DTT, 4% glycerol, room temperature, 30 min; GST-TFs on glutathione beads, 16-mer random dsDNA library, 0.1% formaldehyde crosslink after washing; high values mean tight binding
# Settings in all cases: protein: recombinant; tags: N-terminal GST; dsDNA, one strand shown
# FLI1 = target: T1, FLI1 (Homo sapiens, UniProt Q01543 1-452)
# T1 sequence: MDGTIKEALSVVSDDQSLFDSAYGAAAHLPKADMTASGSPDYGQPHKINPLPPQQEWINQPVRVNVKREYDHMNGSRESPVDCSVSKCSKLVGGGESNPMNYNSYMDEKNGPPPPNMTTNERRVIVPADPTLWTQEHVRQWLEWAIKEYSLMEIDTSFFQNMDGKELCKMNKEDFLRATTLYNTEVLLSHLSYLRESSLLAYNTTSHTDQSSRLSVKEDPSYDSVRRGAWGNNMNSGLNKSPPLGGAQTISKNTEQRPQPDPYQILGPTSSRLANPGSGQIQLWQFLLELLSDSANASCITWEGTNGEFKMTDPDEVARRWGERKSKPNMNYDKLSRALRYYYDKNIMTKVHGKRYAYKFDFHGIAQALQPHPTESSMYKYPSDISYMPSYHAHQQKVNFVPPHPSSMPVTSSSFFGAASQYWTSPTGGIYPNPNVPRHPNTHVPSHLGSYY
# How it was run: (§1)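 Binding signal is defined as a hexamer's read frequency for one factor over its frequency for the tag-only sample. To obtain reads, GST-fused human transcription factors were expressed in yeast, captured on glutathione beads, barcoded with DNA and pooled with that sample. Pools met 200 nmole of a 16-mer random double-stranded DNA library in Tris/NaCl/DTT/glycerol buffer for 30 min at room temperature before washing, 0.1% formaldehyde crosslinking, proximity ligation (BsaI/T4 ligase, 1 h, 37 °C), PCR and Illumina NextSeq500 sequencing.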
# GABPA = target: T2, GABPA (Homo sapiens, UniProt Q06546 1-454)
# T2 sequence: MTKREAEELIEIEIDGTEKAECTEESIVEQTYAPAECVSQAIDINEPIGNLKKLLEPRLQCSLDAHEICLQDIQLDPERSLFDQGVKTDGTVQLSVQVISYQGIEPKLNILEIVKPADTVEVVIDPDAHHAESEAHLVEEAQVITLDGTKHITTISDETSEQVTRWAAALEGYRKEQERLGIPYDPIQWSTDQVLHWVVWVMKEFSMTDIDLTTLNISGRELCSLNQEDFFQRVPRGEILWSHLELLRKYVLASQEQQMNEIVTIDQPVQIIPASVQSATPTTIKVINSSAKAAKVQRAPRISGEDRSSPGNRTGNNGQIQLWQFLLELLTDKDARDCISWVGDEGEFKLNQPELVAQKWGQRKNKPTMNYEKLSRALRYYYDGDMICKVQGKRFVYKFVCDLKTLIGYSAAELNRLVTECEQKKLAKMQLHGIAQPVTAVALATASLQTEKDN
# How it was run: as §1
# SPI1 = SPI1 (Homo sapiens, UniProt P17947 1-270)
# How it was run: as §1
# SPIB = SPIB (Homo sapiens, UniProt Q01892 1-262)
# How it was run: as §1
# FEV = target: T3, FEV (Homo sapiens, UniProt Q99581 1-238)
# T3 sequence: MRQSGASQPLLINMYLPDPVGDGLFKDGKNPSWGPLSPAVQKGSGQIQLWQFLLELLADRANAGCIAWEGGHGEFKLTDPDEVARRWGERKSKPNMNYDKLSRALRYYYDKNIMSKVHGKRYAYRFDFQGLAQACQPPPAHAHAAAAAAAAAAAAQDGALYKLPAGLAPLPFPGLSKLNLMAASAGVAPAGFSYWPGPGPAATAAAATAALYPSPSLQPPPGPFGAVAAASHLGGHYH
# How it was run: as §1
# SPIC = target: T4, SPIC (Homo sapiens, UniProt Q8N5J4 1-248)
# T4 sequence: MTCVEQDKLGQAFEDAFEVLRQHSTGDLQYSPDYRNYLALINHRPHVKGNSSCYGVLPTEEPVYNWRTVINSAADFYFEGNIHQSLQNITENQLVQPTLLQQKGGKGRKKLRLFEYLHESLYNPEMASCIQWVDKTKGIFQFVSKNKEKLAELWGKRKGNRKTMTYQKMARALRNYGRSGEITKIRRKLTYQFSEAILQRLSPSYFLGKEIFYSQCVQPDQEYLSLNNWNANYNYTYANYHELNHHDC
# How it was run: as §1
# ELK4 = target: T5, ELK4 (Homo sapiens, UniProt P28324-2 1-405)
# T5 sequence: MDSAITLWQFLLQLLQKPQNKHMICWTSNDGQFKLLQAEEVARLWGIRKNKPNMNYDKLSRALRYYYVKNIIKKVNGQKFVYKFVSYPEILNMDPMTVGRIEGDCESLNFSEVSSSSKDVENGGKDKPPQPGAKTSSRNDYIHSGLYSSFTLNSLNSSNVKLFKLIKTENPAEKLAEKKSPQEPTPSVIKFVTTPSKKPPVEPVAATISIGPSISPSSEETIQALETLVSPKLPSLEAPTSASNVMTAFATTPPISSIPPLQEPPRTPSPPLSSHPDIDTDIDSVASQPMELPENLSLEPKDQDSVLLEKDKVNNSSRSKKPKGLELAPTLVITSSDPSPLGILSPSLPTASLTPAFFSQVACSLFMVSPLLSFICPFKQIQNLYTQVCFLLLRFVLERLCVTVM
# How it was run: as §1
# ETV2 = target: T6, ETV2 (Homo sapiens, UniProt O00321 1-342)
# T6 sequence: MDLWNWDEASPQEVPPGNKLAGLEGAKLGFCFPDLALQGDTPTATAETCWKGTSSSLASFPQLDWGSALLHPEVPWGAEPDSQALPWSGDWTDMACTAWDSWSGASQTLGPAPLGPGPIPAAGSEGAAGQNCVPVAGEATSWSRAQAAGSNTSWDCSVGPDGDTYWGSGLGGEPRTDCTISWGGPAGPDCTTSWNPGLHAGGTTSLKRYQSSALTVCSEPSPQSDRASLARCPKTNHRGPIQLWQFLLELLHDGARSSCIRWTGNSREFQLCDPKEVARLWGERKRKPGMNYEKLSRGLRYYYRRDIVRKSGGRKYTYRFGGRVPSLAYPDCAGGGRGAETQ
# How it was run: as §1
# ELF3 = target: T7, ELF3 (Homo sapiens, UniProt P78545 1-371)
# T7 sequence: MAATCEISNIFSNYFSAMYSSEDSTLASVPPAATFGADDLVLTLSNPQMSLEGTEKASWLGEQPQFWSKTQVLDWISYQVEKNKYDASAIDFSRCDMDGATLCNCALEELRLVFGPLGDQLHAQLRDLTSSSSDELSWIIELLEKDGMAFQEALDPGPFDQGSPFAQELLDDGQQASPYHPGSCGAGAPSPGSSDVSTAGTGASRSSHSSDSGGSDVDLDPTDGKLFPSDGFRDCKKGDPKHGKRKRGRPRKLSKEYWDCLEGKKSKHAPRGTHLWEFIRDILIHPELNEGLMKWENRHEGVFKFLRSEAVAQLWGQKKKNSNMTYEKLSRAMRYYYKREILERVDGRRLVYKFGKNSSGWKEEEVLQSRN
# How it was run: as §1
# ETV1 = ETV1 (Homo sapiens, UniProt P50549 1-477)
# How it was run: as §1
# ERF = target: T8, ERF (Homo sapiens, UniProt P50548 1-548)
# T8 sequence: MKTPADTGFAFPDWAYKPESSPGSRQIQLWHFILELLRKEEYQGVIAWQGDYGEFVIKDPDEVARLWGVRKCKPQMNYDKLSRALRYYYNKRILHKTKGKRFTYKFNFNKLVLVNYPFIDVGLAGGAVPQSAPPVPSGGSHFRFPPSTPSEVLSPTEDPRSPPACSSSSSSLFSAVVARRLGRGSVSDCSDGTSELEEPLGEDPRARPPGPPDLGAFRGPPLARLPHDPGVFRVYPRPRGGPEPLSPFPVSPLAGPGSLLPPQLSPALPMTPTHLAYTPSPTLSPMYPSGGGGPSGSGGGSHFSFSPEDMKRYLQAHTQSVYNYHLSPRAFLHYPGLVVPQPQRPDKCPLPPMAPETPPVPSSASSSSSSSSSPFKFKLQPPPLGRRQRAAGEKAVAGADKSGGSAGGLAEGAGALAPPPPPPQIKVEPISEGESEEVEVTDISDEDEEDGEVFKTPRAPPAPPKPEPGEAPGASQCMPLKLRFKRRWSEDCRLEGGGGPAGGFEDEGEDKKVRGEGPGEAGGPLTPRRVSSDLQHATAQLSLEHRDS
# How it was run: as §1
# ETV3L = target: T9, ETV3L (Homo sapiens, UniProt Q6ZN32 1-361)
# T9 sequence: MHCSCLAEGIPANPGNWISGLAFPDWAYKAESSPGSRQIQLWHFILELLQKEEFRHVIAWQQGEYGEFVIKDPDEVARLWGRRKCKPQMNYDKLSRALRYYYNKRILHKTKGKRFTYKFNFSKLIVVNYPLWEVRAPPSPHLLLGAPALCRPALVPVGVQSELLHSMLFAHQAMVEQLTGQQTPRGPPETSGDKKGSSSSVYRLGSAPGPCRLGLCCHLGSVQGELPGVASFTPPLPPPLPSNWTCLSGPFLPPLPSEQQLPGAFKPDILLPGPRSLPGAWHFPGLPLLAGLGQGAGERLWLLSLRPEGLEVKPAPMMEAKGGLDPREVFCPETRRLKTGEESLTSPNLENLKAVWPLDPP
# How it was run: as §1
# ETS2 = target: T10, ETS2 (Homo sapiens, UniProt P15036 1-469)
# T10 sequence: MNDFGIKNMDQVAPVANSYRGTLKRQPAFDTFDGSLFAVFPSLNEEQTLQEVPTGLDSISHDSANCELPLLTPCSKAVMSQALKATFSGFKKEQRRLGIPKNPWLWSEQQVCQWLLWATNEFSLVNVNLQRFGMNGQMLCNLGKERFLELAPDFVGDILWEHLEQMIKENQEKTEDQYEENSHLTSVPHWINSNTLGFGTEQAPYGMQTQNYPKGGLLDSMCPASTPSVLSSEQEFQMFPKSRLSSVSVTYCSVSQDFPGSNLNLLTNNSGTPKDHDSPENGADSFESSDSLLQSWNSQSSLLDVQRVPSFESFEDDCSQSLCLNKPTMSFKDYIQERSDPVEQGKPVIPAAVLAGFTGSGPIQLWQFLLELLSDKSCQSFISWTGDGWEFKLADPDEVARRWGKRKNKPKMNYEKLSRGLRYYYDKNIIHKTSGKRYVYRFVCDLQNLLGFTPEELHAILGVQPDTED
# How it was run: as §1
# SPDEF = target: T11, SPDEF (Homo sapiens, UniProt O95238 1-335)
# T11 sequence: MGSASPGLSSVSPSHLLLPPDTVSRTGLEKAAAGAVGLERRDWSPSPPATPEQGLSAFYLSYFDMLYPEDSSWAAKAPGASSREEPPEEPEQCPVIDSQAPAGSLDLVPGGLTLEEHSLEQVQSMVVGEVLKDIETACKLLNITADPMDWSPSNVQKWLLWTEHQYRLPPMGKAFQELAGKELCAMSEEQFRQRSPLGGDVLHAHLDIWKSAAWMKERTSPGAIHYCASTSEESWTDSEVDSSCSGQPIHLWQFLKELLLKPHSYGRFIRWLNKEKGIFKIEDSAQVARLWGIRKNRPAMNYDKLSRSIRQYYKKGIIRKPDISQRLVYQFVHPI
# How it was run: as §1
# ETV7 = target: T12, ETV7 (Homo sapiens, UniProt Q9Y603 1-341)
# T12 sequence: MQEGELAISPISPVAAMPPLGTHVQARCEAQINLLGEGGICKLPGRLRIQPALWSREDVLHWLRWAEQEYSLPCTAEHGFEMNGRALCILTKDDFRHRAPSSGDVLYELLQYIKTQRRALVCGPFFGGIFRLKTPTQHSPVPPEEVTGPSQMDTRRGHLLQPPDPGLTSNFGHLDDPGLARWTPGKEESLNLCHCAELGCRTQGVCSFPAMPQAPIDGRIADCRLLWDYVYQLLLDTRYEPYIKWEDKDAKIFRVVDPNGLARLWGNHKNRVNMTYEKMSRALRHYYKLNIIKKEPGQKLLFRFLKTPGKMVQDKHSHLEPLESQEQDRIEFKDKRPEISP
# How it was run: as §1
# ELF5 = target: T13, ELF5 (Homo sapiens, UniProt Q9UKW6-2 1-255)
# T13 sequence: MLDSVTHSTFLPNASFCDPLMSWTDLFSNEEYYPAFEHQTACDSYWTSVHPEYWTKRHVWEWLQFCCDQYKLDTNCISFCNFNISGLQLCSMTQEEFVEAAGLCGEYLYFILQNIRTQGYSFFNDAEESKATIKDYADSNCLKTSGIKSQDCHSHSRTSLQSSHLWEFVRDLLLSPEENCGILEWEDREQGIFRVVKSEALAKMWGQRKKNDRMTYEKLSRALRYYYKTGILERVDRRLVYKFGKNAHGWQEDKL
# How it was run: as §1
# Chain of ETV1 (P50549 whole entry): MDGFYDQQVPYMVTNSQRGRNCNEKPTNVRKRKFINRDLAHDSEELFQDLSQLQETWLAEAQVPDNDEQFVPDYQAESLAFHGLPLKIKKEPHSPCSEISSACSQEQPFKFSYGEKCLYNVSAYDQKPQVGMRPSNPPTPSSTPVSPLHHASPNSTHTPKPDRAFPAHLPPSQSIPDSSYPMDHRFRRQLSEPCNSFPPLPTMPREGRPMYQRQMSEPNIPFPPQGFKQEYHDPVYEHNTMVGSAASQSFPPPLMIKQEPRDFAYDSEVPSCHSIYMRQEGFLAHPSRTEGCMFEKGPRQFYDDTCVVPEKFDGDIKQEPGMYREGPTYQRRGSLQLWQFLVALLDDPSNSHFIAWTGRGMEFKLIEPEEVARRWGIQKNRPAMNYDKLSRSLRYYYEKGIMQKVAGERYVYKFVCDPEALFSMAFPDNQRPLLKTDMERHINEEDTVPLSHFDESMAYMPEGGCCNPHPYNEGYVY
# Chain of SPIB (Q01892 whole entry): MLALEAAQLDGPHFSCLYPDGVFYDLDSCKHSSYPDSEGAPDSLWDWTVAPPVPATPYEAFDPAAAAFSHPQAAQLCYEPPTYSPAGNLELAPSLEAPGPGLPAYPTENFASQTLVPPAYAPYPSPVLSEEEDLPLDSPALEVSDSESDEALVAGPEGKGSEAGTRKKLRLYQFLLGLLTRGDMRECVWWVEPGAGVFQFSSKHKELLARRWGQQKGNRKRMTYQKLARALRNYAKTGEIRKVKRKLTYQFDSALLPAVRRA
sequence,measurement,setting,value
ATGCGT,binding signal,FLI1,"1.06 fold enrichment (6-mer frequency, TF over GST control)"
same,binding signal,GABPA,"1.07 fold enrichment (6-mer frequency, TF over GST control)"
same,binding signal,SPI1,"1.03 fold enrichment (6-mer frequency, TF over GST control)"
same,binding signal,SPIB,"1.03 fold enrichment (6-mer frequency, TF over GST control)"
same,binding signal,FEV,"1.01 fold enrichment (6-mer frequency, TF over GST control)"
same,binding signal,SPIC,"1.07 fold enrichment (6-mer frequency, TF over GST control)"
same,binding signal,ELK4,"1.15 fold enrichment (6-mer frequency, TF over GST control)"
same,binding signal,ETV2,"1.18 fold enrichment (6-mer frequency, TF over GST control)"
same,binding signal,ELF3,"1.07 fold enrichment (6-mer frequency, TF over GST control)"
same,binding signal,ETV1,"1.02 fold enrichment (6-mer frequency, TF over GST control)"
same,binding signal,ERF,"1.01 fold enrichment (6-mer frequency, TF over GST control)"
same,binding signal,ETV3L,"1.1 fold enrichment (6-mer frequency, TF over GST control)"
same,binding signal,ETS2,"1.02 fold enrichment (6-mer frequency, TF over GST control)"
same,binding signal,SPDEF,"1.07 fold enrichment (6-mer frequency, TF over GST control)"
same,binding signal,ETV7,"1.16 fold enrichment (6-mer frequency, TF over GST control)"
same,binding signal,ELF5,"1.03 fold enrichment (6-mer frequency, TF over GST control)"
